For 37 compounds, outcome and AC50 results are on record in PubChem BioAssay (EPA / NIEHS).

The structures appear in SMILES notation. Records with an inconclusive call do not appear. Activity calls are given as the source filed them. The calls were made as follows, unless noted: active = hit-call score of the fitted dose curve at least 0.9, where 1 is the maximum; inactive = score below 0.9.

Sequence of Nuclear receptor subfamily 4 group A member 2 (Homo sapiens) (P43354 whole entry, looked up, the tested form may be a part): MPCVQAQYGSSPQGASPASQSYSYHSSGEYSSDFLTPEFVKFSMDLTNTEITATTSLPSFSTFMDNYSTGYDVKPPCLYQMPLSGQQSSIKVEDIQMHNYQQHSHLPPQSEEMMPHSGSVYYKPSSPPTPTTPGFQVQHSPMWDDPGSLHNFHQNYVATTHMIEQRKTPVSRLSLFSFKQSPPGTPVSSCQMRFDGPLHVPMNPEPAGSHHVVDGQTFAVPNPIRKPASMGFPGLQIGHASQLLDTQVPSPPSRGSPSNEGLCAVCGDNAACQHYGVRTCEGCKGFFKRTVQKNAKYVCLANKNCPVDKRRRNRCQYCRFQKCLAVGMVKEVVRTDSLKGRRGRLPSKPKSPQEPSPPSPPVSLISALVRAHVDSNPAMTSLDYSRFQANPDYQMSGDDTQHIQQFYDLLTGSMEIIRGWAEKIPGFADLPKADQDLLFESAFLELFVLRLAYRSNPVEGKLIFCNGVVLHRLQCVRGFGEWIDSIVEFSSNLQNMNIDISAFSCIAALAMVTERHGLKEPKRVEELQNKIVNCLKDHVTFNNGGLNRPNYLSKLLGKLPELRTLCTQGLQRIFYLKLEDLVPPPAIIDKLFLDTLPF

The first test has as its target Nuclear receptor subfamily 4 group A member 2 (Homo sapiens) (UniProt P43354). Put plainly: ATG_NURR1_TRANS: Attagene TRANS-FACTORIAL HepG2 Assay for human Nuclear Receptor Related Protein 1 (NURR1) (AID 2282985; active = hit-call score of the fitted dose curve at least 0.9, where 1 is the maximum). The following applies: HepG2 Attagene TRANS reporter, mRNA readout. The method, boiled down:
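Read-out: reporter mRNA induction by RT-PCR plus capillary electrophoresis with fluorescence detection, after 24 h dosing of transfected HepG2 cells. Exogenous NR-Gal4 chimera activity drives GAL4-UAS reporter; activity fitted upward versus DMSO.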
As to `CC(CCC(=O)O)(c1ccc(O)cc1)c1ccc(O)cc1`, the result was inactive.

With `CC1C(C)(C)C2=C(C(=O)CCC2)C1(C)C` (centres undefined), the outcome was inactive.

On to `CN(C)c1ccc2nc3ccc(=[N+](C)C)cc-3sc2c1`, for which the result was inactive.

As for `C=C(C)OC(C)=O`, the call was inactive.

As to `CC(Cl)COP(=O)(OCC(C)Cl)OCC(C)Cl` (centres undefined), the call was inactive.

For `COc1ccc(C(=O)/C(Br)=C\C(=O)O)cc1`, the outcome was inactive.

Consider `CC1=CP(=O)(c2ccccc2)CC1` (centres undefined), for which the outcome was inactive.

Turning to `CCCCC1C(=O)N(c2ccccc2)N(c2ccccc2)C1=O`, the outcome was inactive.

`CCOC(=O)/C=C\C(=O)OCC`: the outcome was inactive.

Regarding `CCN(CC)c1cccc(C)c1`, the result was inactive.

Turning to `Cn1ccnc1`, the outcome was inactive.

Take `CC1=CC(C)C(C=O)CC1` (centres undefined): the outcome was inactive.

As to `CCc1cccc(C)c1N`, the call was inactive.

On to `O=C(O)c1cc(O)c2ccccc2c1O`, for which the AC50 is 1.1 µM (active).

With `CCOC(=O)C1=NN(c2ccc(Cl)cc2Cl)C(C)(C(=O)OCC)C1` (centres undefined), the AC50 is 168 µM (active).

With `Cc1c(O)cccc1O`, the compound was classed as inactive.

For `O=S(=O)(O)c1ccc(Nc2nc(Nc3ccc(C=Cc4ccc(Nc5nc(Nc6ccc(S(=O)(=O)O)cc6)nc(N(CCO)CCO)n5)cc4S(=O)(=O)O)c(S(=O)(=O)O)c3)nc(N(CCO)CCO)n2)cc1`, the compound was classed as inactive.

Regarding `CC(C)c1cccc(C(C)C)c1N`, the call was inactive.

On to `CCCCC(CC)COC(=O)/C=C/c1ccc(OC)cc1` (centres undefined), for which the compound was called inactive.

For the compound `COC(OC)(C(=O)c1ccccc1)c1ccccc1`, the compound was called inactive.

For `CCC1(C)C(=O)N(Cl)C(=O)N1Cl` (centres undefined), the compound was called inactive.

Regarding `C=Cc1ccc(OC(C)=O)cc1`, the compound was classed as inactive.

Consider `CC(C)(c1ccccc1)c1ccc(Nc2ccc(C(C)(C)c3ccccc3)cc2)cc1`, for which the call was inactive.

In the case of `C=C(C)C(=O)OCCCCCCCCCCCC`, the compound was called inactive.

Turning to `Fc1ccc(Br)cc1`, the call was inactive.

`O=C(Cl)c1c(Cl)c(Cl)c(C(=O)Cl)c(Cl)c1Cl`: the compound was classed as inactive.

`CC(C)(CO)C(O)C(=O)NCCCO` (centres undefined): the compound was classed as inactive.

The target in the next test is Transcriptional activator Myb (Homo sapiens) (UniProt P10242). As to the kind of experiment: ATG_Myb_CIS: Attagene CIS-FACTORIAL HepG2 Assay for human Myeloblastosis (Myb) Proto-Oncogene Transcription Factor (AID 2282986). The following applies: HepG2 Attagene CIS-FACTORIAL Myb reporter transcription; actives raise or lower the signal. The method, boiled down: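 Multiplexed cis-reporter system in HepG2: transient transfection, 24 h treatment, mRNA readout by RT-PCR and capillary electrophoresis. Both increases and decreases are scored versus DMSO negative control.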
Sequence of Transcriptional activator Myb (Homo sapiens) (P10242 whole entry, looked up): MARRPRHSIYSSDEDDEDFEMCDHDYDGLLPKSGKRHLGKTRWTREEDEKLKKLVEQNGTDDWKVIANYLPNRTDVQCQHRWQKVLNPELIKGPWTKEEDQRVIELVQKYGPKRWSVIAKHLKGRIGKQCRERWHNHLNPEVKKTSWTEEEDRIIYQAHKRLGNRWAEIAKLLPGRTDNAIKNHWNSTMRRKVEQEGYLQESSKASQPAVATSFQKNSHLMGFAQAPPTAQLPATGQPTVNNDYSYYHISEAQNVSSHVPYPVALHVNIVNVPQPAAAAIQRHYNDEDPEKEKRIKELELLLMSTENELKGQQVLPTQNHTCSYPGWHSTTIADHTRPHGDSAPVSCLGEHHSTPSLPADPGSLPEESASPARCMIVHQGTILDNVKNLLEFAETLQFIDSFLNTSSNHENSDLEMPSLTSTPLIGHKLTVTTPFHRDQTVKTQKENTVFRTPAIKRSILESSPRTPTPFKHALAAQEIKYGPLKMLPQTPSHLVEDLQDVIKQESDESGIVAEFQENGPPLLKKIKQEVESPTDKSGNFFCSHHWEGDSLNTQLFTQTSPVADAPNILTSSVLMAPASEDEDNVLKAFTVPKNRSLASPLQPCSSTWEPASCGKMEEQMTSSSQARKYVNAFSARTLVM
In the case of `CC(CCC(=O)O)(c1ccc(O)cc1)c1ccc(O)cc1`, the compound was classed as inactive.

As for `CC1C(C)(C)C2=C(C(=O)CCC2)C1(C)C` (centres undefined), the compound was classed as inactive.

Turning to `CN(C)c1ccc2nc3ccc(=[N+](C)C)cc-3sc2c1`, the call was inactive.

In the case of `C=C(C)OC(C)=O`, the compound was called inactive.

In the case of `[Cl][Sc]([Cl])[Cl]`, the call was inactive.

On to `CC(Cl)COP(=O)(OCC(C)Cl)OCC(C)Cl` (centres undefined), for which the result was inactive.

As to `CC(=O)OC1CCCCC1`, the compound was called inactive.

For the compound `CCC(=O)C1CC(C(C)C)CC=C1C` (centres undefined), the compound was classed as inactive.

Regarding `COc1ccc(C(=O)/C(Br)=C\C(=O)O)cc1`, the compound was classed as inactive.

With `CC1=CP(=O)(c2ccccc2)CC1` (centres undefined), the compound was classed as inactive.

Take `CCCCC1C(=O)N(c2ccccc2)N(c2ccccc2)C1=O`: the call was inactive.

Consider `CCOC(=O)/C=C\C(=O)OCC`, for which the call was inactive.

Consider `CCN(CC)c1cccc(C)c1`, for which the compound was classed as inactive.

For `Cn1ccnc1`, the outcome was inactive.

`CCCCNC(=S)NCCCC`: the compound was classed as inactive.

Turning to `CC1=CC(C)C(C=O)CC1` (centres undefined), the outcome was inactive.

As for `CCc1cccc(C)c1N`, the compound was called inactive.

Take `O=C(O)c1cc(O)c2ccccc2c1O`: the half-maximal activity concentration (AC50) was 57.4 µM (active).

As for `CCOC(=O)C1=NN(c2ccc(Cl)cc2Cl)C(C)(C(=O)OCC)C1` (centres undefined), the compound was called inactive.

As for `CO[Si](C)(C)OC`, the AC50 was 151 µM (active).

As to `Cc1c(O)cccc1O`, the compound was classed as inactive.

`CCCC(C)C(=O)OCC` (centres undefined): the outcome was inactive.

For `O=S(=O)(O)c1ccc(Nc2nc(Nc3ccc(C=Cc4ccc(Nc5nc(Nc6ccc(S(=O)(=O)O)cc6)nc(N(CCO)CCO)n5)cc4S(=O)(=O)O)c(S(=O)(=O)O)c3)nc(N(CCO)CCO)n2)cc1`, the call was inactive.

Regarding `CC(C)c1cccc(C(C)C)c1N`, the compound was classed as inactive.

For `CCCCCCOC(=O)CCCCC(=O)OCCCCCC`, the compound was classed as inactive.

With `C=C(C)C1CC=C(C)C(OC(C)=O)C1` (centres undefined), the call was inactive.

With `CCCCC(CC)COC(=O)/C=C/c1ccc(OC)cc1` (centres undefined), the call was inactive.

As to `COC(OC)(C(=O)c1ccccc1)c1ccccc1`, the call was inactive.

In the case of `CCC1(C)C(=O)N(Cl)C(=O)N1Cl` (centres undefined), the call was inactive.

With `C=Cc1ccc(OC(C)=O)cc1`, the compound was classed as inactive.

With `CC(C)(c1ccccc1)c1ccc(Nc2ccc(C(C)(C)c3ccccc3)cc2)cc1`, the outcome was inactive.

For `c1ccc2cnccc2c1`, the compound was classed as inactive.

Consider `C=C(C)C(=O)OCCCCCCCCCCCC`, for which the result was inactive.

Take `COC(=O)CC(C)CCC=C(C)C` (centres undefined): the outcome was inactive.

`Fc1ccc(Br)cc1`: the compound was called inactive.

As for `O=C(Cl)c1c(Cl)c(Cl)c(C(=O)Cl)c(Cl)c1Cl`, the compound was called inactive.

Regarding `CC(C)(CO)C(O)C(=O)NCCCO` (centres undefined), the outcome was inactive.
